{"source": "the supplement of paper PMC4022240", "binders": {"B1": {"name": "Unmod H1 variant T K K E I K K V A T P K K (peptide)", "chain": "TKKEIKKVATPKK"}, "B2": {"name": "Unmod H1 variant A E K N R A G S S R Q S I (peptide)", "chain": "AEKNRAGSSRQSI"}, "B3": {"name": "H4 53-65 E T R G V L Kme3 V F L E N V (peptide)", "chain": "ETRGVLKVFLENV"}, "B4": {"name": "Unmod H1 variant K A A S K A P T K K P K A (peptide)", "chain": "KAASKAPTKKPKA"}, "B5": {"name": "Unmod H1 variant D S Q I K L S I K R L V T (peptide)", "chain": "DSQIKLSIKRLVT"}}, "note": "± gives the standard deviation.", "data": [{"target": "T1, HaloTag-ATRX ADD domain (163-292)", "T1 chain": "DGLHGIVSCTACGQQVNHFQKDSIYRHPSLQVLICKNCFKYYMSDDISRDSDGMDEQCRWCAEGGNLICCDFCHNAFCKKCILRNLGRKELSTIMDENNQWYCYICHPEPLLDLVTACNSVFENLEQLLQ", "experiment": "peptide microarray binding signal (635 nm), min-max normalized on array (fraction of array maximum); higher = stronger binding", "details": "peptide region: Unmod H1 variant; binder concentration: 50 nM", "outline": "(§1)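 Triplicate spots of histone 13-mer peptide–cellulose conjugates with a Cy3 tracer were printed on nitrocellulose and probed for 1 h at 4°C with biotin-labelled HaloTag reader fusions (10 nM to 1 μM) plus streptavidin-Alexa Fluor 647 or rabbit histone antibodies (1:10,000 to 1:2,000) plus anti-rabbit Alexa 647. An Axon GenePix 4000B read the 635 nm channel. Binding signal is the spot-triplicate mean intensity after min-max scaling within each library.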", "values": [{"binder": "B1", "peptide microarray binding signal": "0.0108 ± 0.00026"}, {"binder": "B2", "peptide microarray binding signal": "0.0112 ± 0.00071"}, {"binder": "B4", "peptide microarray binding signal": "0.0142 ± 0.00045"}, {"binder": "B5", "peptide microarray binding signal": "0.0155 ± 0.00047"}]}, {"target": "T1, HaloTag-ATRX ADD domain (163-292)", "experiment": "peptide microarray binding signal (635 nm), min-max normalized on array (fraction of array maximum); higher = stronger binding", "details": "peptide region: Unmod H1 variant; binder concentration: 500 nM", "outline": "as §1", "values": [{"binder": "B1", "peptide microarray binding signal": "0.00952 ± 0.00026"}, {"binder": "B2", "peptide microarray binding signal": "0.0179 ± 0.0034"}, {"binder": "B4", "peptide microarray binding signal": "0.0141 ± 0.00028"}, {"binder": "B5", "peptide microarray binding signal": "0.0281 ± 0.00085"}]}, {"target": "HaloTag-ING2 PHD (mouse Ing2 200-280)", "experiment": "peptide microarray binding signal (635 nm), min-max normalized on array (fraction of array maximum); higher = stronger binding", "details": "peptide region: Unmod H1 variant; binder concentration: 10 nM", "outline": "as §1", "values": [{"binder": "B1", "peptide microarray binding signal": "0.00185 ± 3.8e-05"}, {"binder": "B2", "peptide microarray binding signal": "0.00495 ± 0.00025"}, {"binder": "B4", "peptide microarray binding signal": "0.00257 ± 0.00013"}, {"binder": "B5", "peptide microarray binding signal": "0.003819 ± 3.5e-05"}]}, {"target": "HaloTag-ING2 PHD (mouse Ing2 200-280)", "experiment": "peptide microarray binding signal (635 nm), min-max normalized on array (fraction of array maximum); higher = stronger binding", "details": "peptide region: Unmod H1 variant; binder concentration: 100 nM", "outline": "as §1", "values": [{"binder": "B1", "peptide microarray binding signal": "0.00482 ± 0.0004"}, {"binder": "B2", "peptide microarray binding signal": "0.00943 ± 0.0026"}, {"binder": "B4", "peptide microarray binding signal": "0.019 ± 0.0066"}, {"binder": "B5", "peptide microarray binding signal": "0.00801 ± 0.00074"}]}, {"target": "anti-H3K4me3 antibody ab8580", "experiment": "peptide microarray binding signal (635 nm), min-max normalized on array (fraction of array maximum); higher = stronger binding", "details": "peptide region: Unmod H1 variant; binder concentration: 1:2,000 dilution", "outline": "as §1", "values": [{"binder": "B1", "peptide microarray binding signal": "0.000604 ± 3e-05"}, {"binder": "B2", "peptide microarray binding signal": "0.000453 ± 4.1e-05"}, {"binder": "B4", "peptide microarray binding signal": "0.000963 ± 1.4e-05"}, {"binder": "B5", "peptide microarray binding signal": "0.000623 ± 3.1e-05"}]}, {"target": "anti-H3K4me3 antibody ab8580", "experiment": "peptide microarray binding signal (635 nm), min-max normalized on array (fraction of array maximum); higher = stronger binding", "details": "peptide region: Unmod H1 variant; binder concentration: 1:10,000 dilution", "outline": "as §1", "values": [{"binder": "B1", "peptide microarray binding signal": "0.000628 ± 6.7e-06"}, {"binder": "B2", "peptide microarray binding signal": "0.000913 ± 1.6e-05"}, {"binder": "B4", "peptide microarray binding signal": "0.001027 ± 1e-05"}, {"binder": "B5", "peptide microarray binding signal": "0.00137 ± 1.3e-05"}]}, {"target": "anti-H3K9me3 antibody ab8898", "experiment": "peptide microarray binding signal (635 nm), min-max normalized on array (fraction of array maximum); higher = stronger binding", "details": "peptide region: Unmod H1 variant; binder concentration: 1:2,000 dilution", "outline": "as §1", "values": [{"binder": "B1", "peptide microarray binding signal": "0.000121 ± 1.3e-06"}, {"binder": "B2", "peptide microarray binding signal": "0.000544 ± 1.5e-05"}, {"binder": "B4", "peptide microarray binding signal": "0.000257 ± 5.3e-06"}, {"binder": "B5", "peptide microarray binding signal": "0.000513 ± 9.7e-06"}]}, {"target": "anti-H3K9me3 antibody ab8898", "experiment": "peptide microarray binding signal (635 nm), min-max normalized on array (fraction of array maximum); higher = stronger binding", "details": "peptide region: Unmod H1 variant; binder concentration: 1:10,000 dilution", "outline": "as §1", "values": [{"binder": "B1", "peptide microarray binding signal": "0.000519 ± 5.6e-06"}, {"binder": "B2", "peptide microarray binding signal": "0.00219 ± 0.00045"}, {"binder": "B4", "peptide microarray binding signal": "0.000807 ± 1.5e-05"}, {"binder": "B5", "peptide microarray binding signal": "0.00127 ± 2.5e-05"}]}, {"target": "T1, HaloTag-ATRX ADD domain (163-292)", "experiment": "peptide microarray binding signal (635 nm), min-max normalized on array (fraction of array maximum); higher = stronger binding", "details": "peptide region: H4 53-65; peptide modifications: H4K59me3; binder concentration: 50 nM", "outline": "as §1", "values": [{"binder": "B3", "peptide microarray binding signal": "0.00755 ± 0.00027"}]}, {"target": "T1, HaloTag-ATRX ADD domain (163-292)", "experiment": "peptide microarray binding signal (635 nm), min-max normalized on array (fraction of array maximum); higher = stronger binding", "details": "peptide region: H4 53-65; peptide modifications: H4K59me3; binder concentration: 500 nM", "outline": "as §1", "values": [{"binder": "B3", "peptide microarray binding signal": "0.00719 ± 0.00011"}]}, {"target": "HaloTag-ING2 PHD (mouse Ing2 200-280)", "experiment": "peptide microarray binding signal (635 nm), min-max normalized on array (fraction of array maximum); higher = stronger binding", "details": "peptide region: H4 53-65; peptide modifications: H4K59me3; binder concentration: 10 nM", "outline": "as §1", "values": [{"binder": "B3", "peptide microarray binding signal": "0.0074 ± 5.7e-05"}]}, {"target": "HaloTag-ING2 PHD (mouse Ing2 200-280)", "experiment": "peptide microarray binding signal (635 nm), min-max normalized on array (fraction of array maximum); higher = stronger binding", "details": "peptide region: H4 53-65; peptide modifications: H4K59me3; binder concentration: 100 nM", "outline": "as §1", "values": [{"binder": "B3", "peptide microarray binding signal": "0.006945 ± 4.9e-05"}]}, {"target": "anti-H3K4me3 antibody ab8580", "experiment": "peptide microarray binding signal (635 nm), min-max normalized on array (fraction of array maximum); higher = stronger binding", "details": "peptide region: H4 53-65; peptide modifications: H4K59me3; binder concentration: 1:2,000 dilution", "outline": "as §1", "values": [{"binder": "B3", "peptide microarray binding signal": "0.00549 ± 0.00064"}]}, {"target": "anti-H3K4me3 antibody ab8580", "experiment": "peptide microarray binding signal (635 nm), min-max normalized on array (fraction of array maximum); higher = stronger binding", "details": "peptide region: H4 53-65; peptide modifications: H4K59me3; binder concentration: 1:10,000 dilution", "outline": "as §1", "values": [{"binder": "B3", "peptide microarray binding signal": "0.00616 ± 0.00023"}]}, {"target": "anti-H3K9me3 antibody ab8898", "experiment": "peptide microarray binding signal (635 nm), min-max normalized on array (fraction of array maximum); higher = stronger binding", "details": "peptide region: H4 53-65; peptide modifications: H4K59me3; binder concentration: 1:2,000 dilution", "outline": "as §1", "values": [{"binder": "B3", "peptide microarray binding signal": "0.017 ± 0.0023"}]}, {"target": "anti-H3K9me3 antibody ab8898", "experiment": "peptide microarray binding signal (635 nm), min-max normalized on array (fraction of array maximum); higher = stronger binding", "details": "peptide region: H4 53-65; peptide modifications: H4K59me3; binder concentration: 1:10,000 dilution", "outline": "as §1", "values": [{"binder": "B3", "peptide microarray binding signal": "0.0133 ± 0.00048"}]}]}
